{"source": "ChEMBL document CHEMBL3988442", "about": "“University of Dundee, Small-Polar-MMV Screening Library” (2021)", "note": "Hit rate of the full screen: of about 38,000 compounds, about 1,200 (3.2%) showed an effect of 50% or more. The median lay at about -58%. Shown is part of a subset that was picked to be rich in strong results."}
{"system": "Plasmodium falciparum", "assay": "Calibr Malaria Delayed Death Assay SOP", "assay_type": "functional, organism-based", "parameters": "scale not given: in the data most compounds retested in dose-response had high values", "details": "concentration 4.99e-06 (unit not given; other assays of the set use mol/L)", "units": {"Percent Effect": "%"}}
{"compound": "CCC(CNS(C)(=O)=O)Oc1ccccc1C", "note": "(stereo unspecified)", "Percent Effect": -141.4}
{"compound": "O=C(NCCC(=O)N1CCCC1)c1cccnc1", "Percent Effect": -130.5}
{"compound": "Cc1cc(N2CCC(NCCOc3ccccc3)CC2)nc(C)n1", "Percent Effect": 74.5}
{"compound": "CCCc1nc2c(c(C)c(C)n2Cc2ccccn2)c(N)c1CC", "Percent Effect": 58.37}
{"compound": "O=C(NCCSc1ccccc1F)NCc1cccnc1", "Percent Effect": -28.43}
{"compound": "OCCN(CCO)Cc1ccc(Br)c2cccnc12", "Percent Effect": -31.32}
{"compound": "c1csc(CN2CCCN(c3ccc(Cn4ccnc4)cn3)CC2)c1", "Percent Effect": -41.75}
{"compound": "O=C(c1ccc(F)cc1)N1CCOC(c2nc(-c3ncccn3)no2)C1", "note": "(stereo unspecified)", "Percent Effect": -155.2}
{"compound": "COCc1nc(CNC(=O)C(C)n2ccnc2C(C)C)no1", "note": "(stereo unspecified)", "Percent Effect": -17.51}
{"compound": "Cc1ccccc1N1CCN(C(=O)CC(C)C)CC1", "Percent Effect": -106.5}
{"compound": "COc1ccccc1N1CCC(CNS(=O)(=O)c2cccs2)C1", "note": "(stereo unspecified)", "Percent Effect": 4.169}
{"compound": "Cc1ncoc1C(=O)N1CCOC(CC2CCCCC2)C1", "note": "(stereo unspecified)", "Percent Effect": -117.2}
{"compound": "CN(CCCc1cc(-c2ccc(F)cc2)n[nH]1)C(=O)CCn1cncn1", "Percent Effect": -232.6}
{"compound": "COCC(C)NC(=O)CN1CCC(CO)CC1", "note": "(stereo unspecified)", "Percent Effect": -50.48}
{"compound": "CN(C)CC(C)(O)CNC(=O)Nc1sc2ccccc2c1Cl", "note": "(stereo unspecified)", "Percent Effect": 61}
{"compound": "Cc1cccc2nc(CNCc3cccc4c3OCCCO4)cn12", "Percent Effect": 46.47}
{"compound": "O=C(NCCCNC(=O)c1ccccc1)Nc1ccc(F)cc1F", "Percent Effect": -135.1}
{"compound": "Cc1nc(C2CCCNC2)cc(N(C)CCc2ccccc2)n1", "note": "(stereo unspecified)", "Percent Effect": 52.76}
{"compound": "Cc1cccc(CN2C[C@@H]3CCCO[C@@H]3[C@H](NS(C)(=O)=O)C2)n1", "Percent Effect": -67.26}
{"compound": "CN(CCCOc1ccccc1)C(=O)c1csc(-c2nnc[nH]2)n1", "Percent Effect": 76.91}
{"compound": "CC(=O)Nc1ccc(CNCc2cccnc2N(C)C)cc1", "Percent Effect": -87.09}
{"compound": "CSc1ccc(-c2nc(CN3C[C@@H](C)NC[C@@H]3C)c(C)o2)cc1", "Percent Effect": -63.77}
{"compound": "O=C(c1ccccn1)N1CCN(c2cnnc(N3CCCC3)c2)CC1", "Percent Effect": -112.9}
{"compound": "Cc1ccc2c(c1)C(NC1CC1)CC21CCNCC1.Cl", "note": "(stereo unspecified)", "Percent Effect": 82.38}
{"compound": "O=S1(=O)c2ccccc2OCC2(CCN(CCO)CC2)CN1CC1CC1", "Percent Effect": 76.86}
{"compound": "COCCNC(=O)c1nc(-c2ccc3cc[nH]c3c2)no1", "Percent Effect": -158.8}
{"compound": "CO[C@H]1CCN(Cc2cccs2)[C@@H]2CN(Cc3ccncc3)C[C@H]12.O=C(O)C(F)(F)F.O=C(O)C(F)(F)F.O=C(O)C(F)(F)F", "Percent Effect": 59.98}
{"compound": "CC(C)[C@@H]1CN(C(=O)NCc2ccco2)C[C@H]1N(C)C", "Percent Effect": -12.41}
{"compound": "CCC1CN(CC(=O)NCCN2CCCCCC2)c2ccccc2S1", "note": "(stereo unspecified)", "Percent Effect": 72.72}
{"compound": "Clc1snnc1CN1CCCCC1Cn1cccn1", "note": "(stereo unspecified)", "Percent Effect": -105.5}
{"compound": "CN1CCC(C(=O)N2CCN(Cc3cccc(Cl)c3)CC2)CC1=O", "note": "(stereo unspecified)", "Percent Effect": -101.4}
{"compound": "Cc1ccccc1-n1cc(-c2ccnc(NC(CO)C(C)C)n2)cn1", "note": "(stereo unspecified)", "Percent Effect": 25.15}
{"compound": "COc1cccc(CN(C)Cc2ccccc2C#N)c1OC", "Percent Effect": -10.45}
{"compound": "Cc1nc(CN2CC[C@H](OCC3CC3)[C@@H]2Cc2cccnc2)cs1.O=C(O)C(F)(F)F.O=C(O)C(F)(F)F", "Percent Effect": 60.39}
{"compound": "CC(=O)N1CC[C@H]2[C@H](C[C@@H](Cn3cncn3)N2c2nccs2)C1.O=C(O)C(F)(F)F", "Percent Effect": -37.22}
{"compound": "Cc1ccc(C(=O)Nc2nnc(CC(C)C)s2)c(-n2cnnn2)c1C", "Percent Effect": -82.26}
{"compound": "CC(C)CC(NCc1cscn1)c1ccccn1", "note": "(stereo unspecified)", "Percent Effect": 28.89}
{"compound": "Cn1cccc1C(O)CNC(=O)COc1ccccc1F", "note": "(stereo unspecified)", "Percent Effect": -31.9}
{"compound": "CCNc1ncc(CN(Cc2ccccc2)CC(C)CO)cn1", "note": "(stereo unspecified)", "Percent Effect": -11.14}
{"compound": "CC(c1cccc(O)c1)N(C)S(N)(=O)=O", "note": "(stereo unspecified)", "Percent Effect": -84.23}
{"compound": "O=C(c1ccco1)N1CCC2(CCCN(c3ncc(F)cn3)C2)C1", "note": "(stereo unspecified)", "Percent Effect": -116}
{"compound": "Cc1cnn(CCNCc2nccn2Cc2ccccc2)c1", "Percent Effect": 81.96}
{"compound": "CCn1cnnc1CNC(=O)N1CCN(c2cccc(C)c2)CC1", "Percent Effect": -132.8}
{"compound": "Cc1cccc(C(C(=O)NCC2(O)CCCCC2)N(C)C)c1", "note": "(stereo unspecified)", "Percent Effect": -49.85}
{"compound": "N#Cc1cccc(OCCN2CCCC2C(=O)Nc2nccs2)c1", "note": "(stereo unspecified)", "Percent Effect": -33.68}
{"compound": "CC(C)OCCCNC(=O)CN1C=Nc2ccccc2S1(=O)=O", "Percent Effect": -92.03}
{"compound": "CCOC[C@@]12CCC[C@@H]1CN(C(=O)c1ccc(OC)cc1)C2", "Percent Effect": -67.65}
{"compound": "CN(Cc1ncc(-c2ccccc2)o1)CC1CCCN1c1cccnn1", "note": "(stereo unspecified)", "Percent Effect": -41.68}
{"compound": "Cc1ccc(C(C)(O)CNC(=O)CCn2ccnc2C(C)C)o1", "note": "(stereo unspecified)", "Percent Effect": -68.59}
{"compound": "CC(NCc1cccc(COC2CCCC2)c1)c1cnn(C)c1", "note": "(stereo unspecified)", "Percent Effect": 19.99}
{"compound": "CCOc1ccc(Cl)cc1CCNC(=O)Cn1nc(C)ccc1=O", "Percent Effect": -103.1}
